Values joined by “and” are separate entries in the source; they are usually repeats but may differ in a detail not shown here. Equal values may be shown once. Some compounds were tested as several samples or in several runs, with calls that do not always agree. Active and inactive are the calls of the source.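 The calls were made as follows, unless noted: active = thallium flux through the channel raised or lowered by more than 3 SD from vehicle-only wells, actives on both sides; inactive = the rest.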
Tests used:
[1] = tested on: Hepatitis C virus NS3 helicase; experiment: HCV NS3 helicase inhibitors, primary screen, biochemical, fluorescence polarization, NIH Clinical Collection (AID 743270; call rule not given here); details: NS3 helicase binding to Cy5-dT15 DNA, stronger effect = higher value, concentration not given here
[2] = molecular target: Single-stranded DNA-binding protein (Escherichia coli (strain K12)) (UniProt P0AGE0); experiment: E. coli SSB displacement from DNA, counter-screen for HCV NS3 helicase inhibitor project, biochemical, fluorescence polarization, NIH Clinical Collection (AID 743271; in the data active = inhibition above about 28%); details: stronger effect = higher value, concentration not given here
[3] = fluorescence interference in NS3h assay format, artefact control for HCV NS3 helicase inhibitor project, biochemical, NIH Clinical Collection (AID 743272; call rule not given here;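 also: HCV NS3 helicase with a Cy5 labelled single stranded DNA probe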); details: fluorescence interference counterscreen, stronger effect = lower value
[4] = stimulators of nuclear beta-catenin in C2C12, primary screen, imaging, WNT3A-conditioned medium, mouse C2C12, NPC library (AID 1117326; in the data active = nuclear beta-catenin stimulation mostly above about 4.2%, no sharp cut-off; inactive = mostly below about 10%); details: stronger effect = higher value
[5] = stimulators of insulin release from INS-1E, primary screen, cell-based, 5 mM glucose, NPC library (AID 1117329;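 active = compound raises insulin release from rat beta cells at 5 mM glucose, no numeric limit stated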); details: rat INS-1E insulin secretion, at 10 µM, stronger effect = higher value
[6] = growth inhibition of GSK3B-pretreated HCT116 cells – cell-based, CellTiter-Glo, 0.2 to 20 µM (AID 1117336;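 active = compounds lowering colon cancer cell viability after pretreatment blocking the GSK3B kinase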); details: HCT116 viability after GSK3B inhibitor, at 20 µM, stronger effect = higher value
[7] = inhibition of endothelial tube formation, primary screen, imaging, VEGF stimulated, CD31 staining, tube area, NPC library (AID 1117340;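 active = compound that reduces growth-factor-driven endothelial tube area in a mixed cell culture, no cutoff stated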); details: VEGF-stimulated ADSC/ECFC co-culture, at 10 µM, stronger effect = higher value
[8] = glucagon-like peptide 1 release enhancers, primary assay, NCI-H716 cell line, NPC library (AID 1117341;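 active = compound raises GLP1 secretion from the human gut endocrine cells, with no numeric limit stated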); details: NCI-H716 cells, at 10 µM, stronger effect = higher value
[9] = HCT116 colon cancer cell growth inhibition, primary screen, CellTiter-Glo luminescence, NPC library (AID 1117342;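 active = compounds that lower survival of HCT116 colon cancer cells in the luminescence readout, no numeric limit stated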); details: at 20 µM (top of the series)
[10] = CellTiter-Glo luminescent readout of SW480 viability loss, NPC library primary (AID 1117343;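 active = compounds that lower viability of the colon cancer cells in the luminescence readout, with no numeric limit stated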); details: CellTiter-Glo luminescence; at 20 µM (top of the series)
[11] = decreased DLD-1 cellular survival, CellTiter-Glo luminescent readout, NPC compound collection, primary HTS (AID 1117346;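 active = compounds that lower survival of DLD-1 colon cancer cells in the luminescence readout, no cutoff given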); details: DLD-1 viability, CellTiter-Glo luminescence; at 20 µM (top of the series)
[12] = molecular target: 6-phosphogluconate dehydrogenase, decarboxylating (Homo sapiens) (UniProt P52209); experiment: 6PGD enzyme inhibitors, primary screen, biochemical, human, recombinant enzyme, NADPH absorbance (AID 1159550;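 active = at least 20% inhibition of 6-phosphogluconate dehydrogenase activity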); details: recombinant 6PGD, NADPH absorbance 341 nm; at 10 µM; stronger effect = higher value
6-phosphogluconate dehydrogenase, decarboxylating (Homo sapiens), sequence (P52209 whole entry, looked up): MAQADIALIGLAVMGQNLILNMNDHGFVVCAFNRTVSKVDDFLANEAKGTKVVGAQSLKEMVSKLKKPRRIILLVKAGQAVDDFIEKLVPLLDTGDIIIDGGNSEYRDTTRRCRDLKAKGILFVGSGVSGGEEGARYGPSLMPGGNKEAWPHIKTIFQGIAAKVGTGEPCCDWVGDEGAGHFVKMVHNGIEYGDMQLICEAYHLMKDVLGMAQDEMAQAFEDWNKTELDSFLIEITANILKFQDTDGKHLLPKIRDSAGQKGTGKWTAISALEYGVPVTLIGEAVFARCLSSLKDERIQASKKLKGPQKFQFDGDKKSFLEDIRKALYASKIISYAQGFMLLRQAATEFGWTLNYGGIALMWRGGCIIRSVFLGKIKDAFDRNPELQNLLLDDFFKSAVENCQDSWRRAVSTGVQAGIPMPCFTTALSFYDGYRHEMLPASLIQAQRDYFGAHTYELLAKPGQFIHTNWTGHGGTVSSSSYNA

[13] = differential killing of epithelial or mesenchymal cells, primary screen, imaging, PC-3E GFP, TEM4-18 mCherry, co-culture (AID 1345086;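 active = compounds killing one labelled cell type while sparing the other, by normalised counts and ratio limits, not self-fluorescent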;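 as to all read-outs here: cells exposed to compound for 72 h before imaging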;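 as to red/green cell ratio (normalised): normalised mesenchymal count divided by normalised epithelial count so high means epithelial killing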); details: imaging cell counts, at 1 µM; for red/green cell ratio (normalised): actives lie on both sides, counts scaled to control wells, 1 = unselective
[14] = survival rescue of mitochondrial mutant cells in low glucose, primary screen, MELAS cybrids, Rieske KO mouse fibroblasts, CellTiter-Glo (AID 1508586;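 active = mean z-score across replicates of 1.96 or higher in either the MELAS or the Rieske mutant cell line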;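 also: z relative to plate mean and SD of compound and empty wells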)
[15] = molecular target: NAD(+) hydrolase SARM1 (Homo sapiens) (UniProt Q6SZW1); experiment: SARM1 TIR NADase inhibitors, cell lysate, NAD-Glo luminescence (AID 1508614;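 active = compound whose remaining NAD level is above about 45 nM, limit read from the data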;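 also: higher remaining NAD means stronger inhibition of SARM1 NADase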); details: SAM-TIR HEK293T lysate NADase, at 1 µM, stronger effect = higher value
NAD(+) hydrolase SARM1 (Homo sapiens), sequence (Q6SZW1 whole entry, looked up, the tested form may be a part): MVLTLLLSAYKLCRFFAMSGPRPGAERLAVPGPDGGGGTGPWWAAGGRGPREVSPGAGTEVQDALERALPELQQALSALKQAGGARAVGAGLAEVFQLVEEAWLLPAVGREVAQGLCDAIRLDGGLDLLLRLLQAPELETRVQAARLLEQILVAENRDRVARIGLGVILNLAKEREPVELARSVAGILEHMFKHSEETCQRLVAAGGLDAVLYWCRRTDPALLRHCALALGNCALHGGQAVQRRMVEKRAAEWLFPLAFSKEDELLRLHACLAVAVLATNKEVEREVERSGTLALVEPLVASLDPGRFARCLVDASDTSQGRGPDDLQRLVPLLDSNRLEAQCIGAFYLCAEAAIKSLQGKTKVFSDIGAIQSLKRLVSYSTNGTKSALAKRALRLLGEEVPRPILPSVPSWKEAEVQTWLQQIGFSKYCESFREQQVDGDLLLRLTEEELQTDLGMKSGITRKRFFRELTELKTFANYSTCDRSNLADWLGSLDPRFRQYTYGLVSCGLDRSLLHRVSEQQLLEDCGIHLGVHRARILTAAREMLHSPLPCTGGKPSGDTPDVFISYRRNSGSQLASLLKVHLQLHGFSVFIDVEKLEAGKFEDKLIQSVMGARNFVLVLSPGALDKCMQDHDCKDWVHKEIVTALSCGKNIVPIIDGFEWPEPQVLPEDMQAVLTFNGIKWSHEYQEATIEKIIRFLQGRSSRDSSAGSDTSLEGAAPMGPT

[16] = molecular target: Mitogen-activated protein kinase 7 (Homo sapiens) (UniProt Q13164); experiment: ERK5 transactivation activators in reporter cells, primary screen, cell-based, HTS (AID 1508626;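 active = luciferase signal above three times the same-plate solvent-only control wells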;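 also: luciferase driven by Gal4-ERK5 fusion binding five Gal4 sites before minimal TATA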); details: HeLa Gal4-ERK5 transactivation, 18 h, at 5 µM, stronger effect = higher value
Mitogen-activated protein kinase 7 (Homo sapiens), sequence (Q13164 whole entry, looked up, the tested form may be a part): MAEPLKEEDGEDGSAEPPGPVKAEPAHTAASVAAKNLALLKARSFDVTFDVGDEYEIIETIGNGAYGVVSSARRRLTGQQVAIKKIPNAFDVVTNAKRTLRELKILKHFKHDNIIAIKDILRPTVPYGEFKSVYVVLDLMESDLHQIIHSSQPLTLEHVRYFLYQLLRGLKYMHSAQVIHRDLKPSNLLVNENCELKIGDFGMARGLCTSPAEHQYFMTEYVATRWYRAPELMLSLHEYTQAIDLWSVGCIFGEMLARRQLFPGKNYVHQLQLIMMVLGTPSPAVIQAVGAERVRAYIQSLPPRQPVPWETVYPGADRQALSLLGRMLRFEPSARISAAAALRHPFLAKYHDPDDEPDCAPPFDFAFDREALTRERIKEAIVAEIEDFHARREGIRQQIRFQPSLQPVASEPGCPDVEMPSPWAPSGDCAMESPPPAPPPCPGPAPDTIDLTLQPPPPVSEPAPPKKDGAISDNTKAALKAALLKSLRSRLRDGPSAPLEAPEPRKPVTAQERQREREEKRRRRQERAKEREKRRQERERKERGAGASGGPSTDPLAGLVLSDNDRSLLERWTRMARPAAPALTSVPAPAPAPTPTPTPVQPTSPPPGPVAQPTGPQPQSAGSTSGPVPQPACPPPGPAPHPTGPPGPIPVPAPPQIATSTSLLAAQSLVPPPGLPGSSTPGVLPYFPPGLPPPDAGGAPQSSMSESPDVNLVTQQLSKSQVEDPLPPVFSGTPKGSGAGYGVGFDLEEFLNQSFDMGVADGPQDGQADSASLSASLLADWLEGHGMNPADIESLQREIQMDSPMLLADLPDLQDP

F380Y = experiment: modulators of BK channel variants, profiling panel, selectivity assay, cell-based, U2OS BacMam, thallium flux, beta subunits (AID 1259406); details: at 30 µM;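 also: initial slope of Thallos dye fluorescence rise after thallium is added; log ratio against the mean of 0.3% DMSO vehicle wells on the same plate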
F380Y/beta2Delta = experiment: as above; details: at 30 µM
[17] = molecular target: Calcium-activated potassium channel subunit alpha-1 (Homo sapiens) + Leucine-rich repeat-containing protein 26 (Homo sapiens) (UniProt Q12791+Q2I0M4); experiment: as above; details: F380Y/Slo1WT/gamma1, at 30 µM
Calcium-activated potassium channel subunit alpha-1 (Homo sapiens) + Leucine-rich repeat-containing protein 26 (Homo sapiens), sequence (Q2I0M4 whole entry, looked up, one chain of several): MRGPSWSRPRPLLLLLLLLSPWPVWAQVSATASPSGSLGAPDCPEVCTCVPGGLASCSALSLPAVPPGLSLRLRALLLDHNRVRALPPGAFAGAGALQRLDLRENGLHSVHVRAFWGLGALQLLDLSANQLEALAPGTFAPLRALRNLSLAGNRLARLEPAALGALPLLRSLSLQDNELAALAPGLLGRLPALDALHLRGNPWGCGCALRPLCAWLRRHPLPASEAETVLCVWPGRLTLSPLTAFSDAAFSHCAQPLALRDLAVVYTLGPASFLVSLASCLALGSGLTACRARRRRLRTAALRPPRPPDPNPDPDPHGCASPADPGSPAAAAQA

[18] = sensitizers of A549 cells to miR-34 induction, primary screen, imaging, A549 dox-inducible miR-34, nuclei and caspase counts (AID 1347080;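 active = compounds whose cell count with miR-34 switched on is under 0.7 times the count with it off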); details: A549 miR-34 inducible, Hoechst nuclei count, 48 h
[19] = measured here: epithelial PC-3E GFP cell survival
[20] = measured here: mesenchymal TEM4-18 mCherry cell survival
[21] = MELAS cybrid survival, CellTiter-Glo 48 h, stronger effect = higher value
[22] = Rieske KO mouse fibroblast survival, CellTiter-Glo 72 h
[23] = stronger effect = lower value, cell number ratio, induced over uninduced
[24] = measured here: relative caspase fold change +Dox/-Dox
[25] = measured here: total cells with miR-34 induction, stronger effect = lower value
[26] = measured here: total cells without miR-34 induction

Cc1cccc(Nc2ccccc2C(=O)O)c1C
-0.308 and -0.333 and -1.12: z-score [14, 22]
1.18: normalised cell number [13, 19]
0.4%: nuclear beta-catenin stimulation ([4]; stimulation, at 2 µM)
1.08: normalised cell number [13, 20]
inactive: inhibition [1] -5% | inhibition [2] 1.05% | fluorescence ratio [3] 0.91 | nuclear beta-catenin stimulation ([4]; at 10 µM) 0.8% | insulin secretion stimulation [5] -1.6% | viability decrease [6] -0.3% | tube area decrease [7] 18% | GLP1 secretion stimulation [8] -0.1% | inhibition of viability [9] -21% | viability decrease (inhibition) [10] 29.6% | viability decrease (inhibition) [11] 2.25% | inhibition [12] 17.3% | red/green cell ratio (normalised) [13] 0.92 | z-score [14, 21] -0.21 and 0.386 and -0.378 | remaining NAD [15] 10 nM | luciferase signal [16] 232 AU | log fold change Tl+ flux (F380Y) 0.0635
active: log fold change Tl+ flux (F380Y/beta2Delta) 0.111 | log fold change Tl+ flux [17] 0.101

C[C@H]1C[C@@H]2[C@H]([C@@H](O)C[C@@]3(C)[C@H]2CC[C@]3(O)C(=O)CO)[C@@]2(C)C=CC(=O)C=C12
7180 and 6410 and 5950: cell count [18, 25]
0.739 and 1.35 and 1.33: fold change [18, 24]
0%: nuclear beta-catenin stimulation ([4]; stimulation, at 2 µM)
7490 and 7930 and 7360: cell count [18, 26]
inactive: inhibition [1] -1.36% | inhibition [2] 1.81% | fluorescence ratio [3] 1.04 | nuclear beta-catenin stimulation ([4]; at 10 µM) -1.3% | insulin secretion stimulation [5] 2.2% | viability decrease [6] -8.4% | tube area decrease [7] -6.1% | GLP1 secretion stimulation [8] 1% | inhibition of viability [9] 2.5% | viability decrease (inhibition) [10] 3.7% | viability decrease (inhibition) [11] -5% | inhibition [12] 12.4% | fold change [18, 23] 0.959 and 0.809 and 0.808 | z-score [14, 21] 0.0891 and -0.0037 | remaining NAD [15] 10 nM | luciferase signal [16] 100 AU | log fold change Tl+ flux (F380Y) 0.00302 | log fold change Tl+ flux (F380Y/beta2Delta) 0.00102 | log fold change Tl+ flux [17] -0.0378
-0.286 and 1.09: z-score [14, 22]

CC(C)C1CCC(C(=O)N[C@H](Cc2ccccc2)C(=O)O)CC1 (some centres undefined)
8810: cell count [18, 25]
active: fluorescence ratio [3] 0.74 | insulin secretion stimulation [5] 49.4%
inactive: inhibition [1] -0.4% | inhibition [2] 2.98% | nuclear beta-catenin stimulation ([4]; at 10 µM) -0.5% | viability decrease [6] -22.6% | tube area decrease [7] -2.3% | GLP1 secretion stimulation [8] 2.1% | inhibition of viability [9] -6.47% | viability decrease (inhibition) [10] 1% | viability decrease (inhibition) [11] -23.8% | inhibition [12] 0.904% | fold change [18, 23] 0.871 | z-score [14, 21] -0.215 and -1.18 | remaining NAD [15] 10 nM | luciferase signal [16] 80 AU | log fold change Tl+ flux (F380Y) -0.00809 | log fold change Tl+ flux (F380Y/beta2Delta) 0.0541 | log fold change Tl+ flux [17] 0.0401
1.37: fold change [18, 24]
10100: cell count [18, 26]
0.2%: nuclear beta-catenin stimulation ([4]; stimulation, at 2 µM)
-0.618 and -0.816: z-score [14, 22]

CCCN(CCC)S(=O)(=O)c1ccc(C(=O)O)cc1
inactive: inhibition [1] -3.18% | inhibition [2] -0.48% | fluorescence ratio [3] 0.94 | nuclear beta-catenin stimulation ([4]; at 10 µM) -1.3% | insulin secretion stimulation [5] 0.5% | viability decrease [6] -23.6% | tube area decrease [7] -14.2% | GLP1 secretion stimulation [8] -0.7% | inhibition of viability [9] 12.4% | viability decrease (inhibition) [10] 14.9% | viability decrease (inhibition) [11] -10.5% | inhibition [12] 0.15% | red/green cell ratio (normalised) [13] 1.43 | z-score [14, 21] -0.112 and 0.174 | remaining NAD [15] 10 nM | luciferase signal [16] 80 AU | log fold change Tl+ flux (F380Y) -0.012 | log fold change Tl+ flux (F380Y/beta2Delta) -0.000486 | log fold change Tl+ flux [17] 0.021
1.12: normalised cell number [13, 20]
-0.203 and 0.258: z-score [14, 22]
-0.2%: nuclear beta-catenin stimulation ([4]; stimulation, at 2 µM)
0.78: normalised cell number [13, 19]

CC(=O)[C@H]1CC[C@H]2[C@@H]3C[C@H](C)C4=CC(=O)CC[C@]4(C)[C@H]3[C@@H](O)C[C@]12C
inactive: inhibition [1] -0.45% | inhibition [2] 0.29% | fluorescence ratio [3] 0.99 | nuclear beta-catenin stimulation ([4]; at 10 µM) 0.3% | insulin secretion stimulation [5] 0% | viability decrease [6] -48.8% | tube area decrease [7] 13.8% | GLP1 secretion stimulation [8] 0.4% | inhibition of viability [9] 14.4% | viability decrease (inhibition) [10] 11.1% | viability decrease (inhibition) [11] -5.4% | inhibition [12] -11.2% | fold change [18, 23] 0.951 and 0.798 | z-score [14, 21] 0.756 | remaining NAD [15] 10 nM | luciferase signal [16] 84 AU | log fold change Tl+ flux (F380Y) -0.0207 | log fold change Tl+ flux (F380Y/beta2Delta) -0.0669 | log fold change Tl+ flux [17] -0.019
1.06 and 1.54: fold change [18, 24]
6920 and 8680: cell count [18, 26]
1.33: z-score [14, 22]
-0.3%: nuclear beta-catenin stimulation ([4]; stimulation, at 2 µM)
6580 and 6920: cell count [18, 25]

CCCSc1ccc2nc(NC(=O)OC)[nH]c2c1
inactive: inhibition [1] -2.27% | inhibition [2] -1.24% | fluorescence ratio [3] 1.01 | insulin secretion stimulation [5] -1% | GLP1 secretion stimulation [8] 0.9% | inhibition [12] -6.38% | red/green cell ratio (normalised) [13] 0.93 | remaining NAD [15] 10 nM | log fold change Tl+ flux (F380Y) -0.0721 | log fold change Tl+ flux (F380Y/beta2Delta) 0.0117 | log fold change Tl+ flux [17] -0.0345
0.24: normalised cell number [13, 20]
0.0317 and -0.672 and 1.64: z-score [14, 22]
active: nuclear beta-catenin stimulation ([4]; at 10 µM) 49% | viability decrease [6] 87.3% | tube area decrease [7] 102% | inhibition of viability [9] 76% | viability decrease (inhibition) [10] 86.6% | viability decrease (inhibition) [11] 56.7% | luciferase signal [16] 368 AU
2.78 (active) and -2.05 (inactive): z-score [14, 21]
24.2%: nuclear beta-catenin stimulation ([4]; stimulation, at 2 µM)
0.26: normalised cell number [13, 19]

Cn1c(=O)c2[nH]cnc2n(C)c1=O
inactive: inhibition [1] 0.45% | inhibition [2] -2.76% | fluorescence ratio [3] 1 | nuclear beta-catenin stimulation ([4]; at 10 µM) 1.1% | insulin secretion stimulation [5] 0.2% | viability decrease [6] 0.3% | tube area decrease [7] -10.1% | GLP1 secretion stimulation [8] -0.8% | inhibition of viability [9] 6% | viability decrease (inhibition) [10] 20.4% | viability decrease (inhibition) [11] -2.35% | inhibition [12] 4.58% | remaining NAD [15] 10 nM | luciferase signal [16] 96 AU | log fold change Tl+ flux (F380Y) 0.0321 | log fold change Tl+ flux (F380Y/beta2Delta) -0.0514 | log fold change Tl+ flux [17] -0.0341
0.3%: nuclear beta-catenin stimulation ([4]; stimulation, at 2 µM)

Reference: PubChem BioAssay
